Assay outcomes as filed in PubChem.
Most compounds without a hit are left out; they make up all but 3.1% or so of the library.
Rin1-Abl PPI inh – human Rin1-Abl interaction inhibition. inhibition, % at 7.35 µM. actives 0.4% (n = 360,000). P00519+Q13671. AID 588664. TR-FRET Rin1/Abl binding, biochemical; in the data active = inhibition above about 5%, passing the limit was not always enough
LEDGF integ inh – blocks HIV-1 LEDGF/p75-dependent DNA integration; TR-FRET IN-LEDGF/p75 DNA integration, Eu/Cy5; inhibition, % at 3.7 µM; actives 0.64% (n = 370,000); AID 743269;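 active = inhibition above the screen-wide mean plus 3 SD, cut at about 13% in these data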;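 also: signal is the Cy5 over europium emission ratio at 671 and 618 nm; 0% = plate median of compound wells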
Neddylation inh – blocks human cullin neddylation. calls only at 25 µM. TR-FRET cullin neddylation, biochemical. AID 651699. actives 0.58% (n = 360,000); in the data active = inhibition above about 36%
Target sequence (P61081 whole entry, looked up): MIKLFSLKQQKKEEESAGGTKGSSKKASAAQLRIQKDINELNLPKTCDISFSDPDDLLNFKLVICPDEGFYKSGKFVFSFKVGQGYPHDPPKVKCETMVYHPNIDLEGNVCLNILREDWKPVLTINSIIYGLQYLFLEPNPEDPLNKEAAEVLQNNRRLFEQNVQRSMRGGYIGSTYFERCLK
Target sequence (Q13564 whole entry, looked up): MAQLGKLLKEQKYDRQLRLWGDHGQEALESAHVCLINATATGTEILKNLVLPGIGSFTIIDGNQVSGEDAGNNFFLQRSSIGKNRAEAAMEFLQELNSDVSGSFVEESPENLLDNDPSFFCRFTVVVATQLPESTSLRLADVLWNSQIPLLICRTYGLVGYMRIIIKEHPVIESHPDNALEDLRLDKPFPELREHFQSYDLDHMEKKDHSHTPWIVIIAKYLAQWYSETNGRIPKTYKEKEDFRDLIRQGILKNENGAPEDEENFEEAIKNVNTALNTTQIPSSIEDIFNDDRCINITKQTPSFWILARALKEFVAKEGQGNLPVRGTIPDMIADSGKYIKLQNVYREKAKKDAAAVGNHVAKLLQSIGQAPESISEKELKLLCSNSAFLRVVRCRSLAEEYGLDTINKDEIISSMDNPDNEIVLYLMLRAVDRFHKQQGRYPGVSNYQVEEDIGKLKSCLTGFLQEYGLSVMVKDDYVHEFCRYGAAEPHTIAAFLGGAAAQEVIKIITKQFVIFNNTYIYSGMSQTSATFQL
UHRF1 MBD2 ctr – blocks human UHRF1 binding to methylated DNA. Q96T88. UHRF1 binding to methylated oligo, TR-FRET. inhibition, % at 4.4 µM. actives 0.75% (n = 370,000). AID 687016;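 also: UHRF1 SRA domain binding a hemimethylated CpG hairpin DNA probe; 0% = median of test compound wells and 100% = reference inhibitor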
MBD2 DNA inh – MBD2-methylated oligo binding inhibition; Q9UBB5; TR-FRET, MBD2 binding to methylated oligonucleotide; inhibition, % at 4.4 µM; actives 0.31% (n = 370,000); in the data active = inhibition above about 13%
KLK7 zymogen act – activates the human kallikrein-7 zymogen; purified proKLK7, EDANS-DABCYL substrate fluorescence; 100% is mature enzyme control, 0% vehicle; activation, % at 7 µM; actives 0.9% (n = 370,000); AID 652039;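 active = activation above the mean of all tested compounds plus 3 SD, computed per campaign excluding outliers beyond control limits, cut at about 13% in these data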
UHRF1 ctr MBD2 – counter-screen for MBD2 inhibitors: human UHRF1 methylated DNA binding inhibitors; actives 25% (n = 1,000); UHRF1 binding to methylated oligonucleotide, TR-FRET; inhibition, % at 4.4 µM; shares compounds with MBD2 DNA inh; AID 720530;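 also: UHRF1 SRA domain binding a labeled hemimethylated CpG hairpin DNA; 0% = vehicle only and 100% = reference inhibitor with vehicle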
MBD2 confirm – confirmation of human MBD2-DBD methylated oligonucleotide binding inhibitors; shares compounds with MBD2 DNA inh; TR-FRET MBD2-DBD binding to methylated oligonucleotide; inhibition, % at 4.4 µM; actives 26% (n = 1,000); AID 720531; in the data active = inhibition above about 14%
Starred values were filed as active, the others as inactive; i = inactive; / = no result shown. Rule as the data show it, unless noted: active = inhibition above about 21%; inactive = the rest.

SMILES	Rin1-Abl PPI inh	LEDGF integ inh	Neddylation inh	UHRF1 MBD2 ctr	MBD2 DNA inh	KLK7 zymogen act	UHRF1 ctr MBD2	MBD2 confirm
O=C(CSc1cn[nH]n1)Nc1cccc(C(=O)O)c1	-1	0	i	0	15*	0	1	6
O=C(COC(=O)CNC(=O)c1ccccc1)Nc1ccc(Cl)cc1C(F)(F)F	0	1	i	-1	5	-1	/	/
FC(F)(F)c1cccc(Cn2ccc3ccc(-c4ccc5ccn(Cc6cccc(C(F)(F)F)c6)c5c4)cc32)c1	/	-4	/	1	-2	-25	/	/
Cc1ccc(S(=O)(=O)Nc2ccccc2N=Cc2c(F)c(F)c(F)c(F)c2F)cc1	4	2	i	-1	14*	0	5	2
COc1cccc(NC(=O)Nc2nnc(Cc3ccc(F)cc3)s2)c1	0	6	i	0	34*	1	6	5
CCOC(=O)c1cc2c(OC)c(OC)ccc2c2[nH]cc(C#N)c(=O)c12	3	-4	/	1	-2	-3	/	/
O=[N+]([O-])c1cccc(S(=O)(=O)/N=C(/Nc2ccccc2)c2ccccc2)c1	5	-1	i	-2	-3	0	/	/
CSc1nsc(SCC(=O)Nc2ccc(C(C)=O)cc2)n1	-1	0	i	0	1	1	/	/
CN1C(=O)c2cc(NC(=O)Cc3cccs3)ccc2OC[C@@H]2O[C@@H](CC(=O)N[C@H]3CCN(Cc4ccccc4)C3)CC[C@@H]21	/	-3	/	0	1	0	/	/
COc1cc2c(cc1OC)-c1c(OC)c(OC)cc3ccnc(c13)C2=O	-12	-2	i	37*	33*	0	53*	46*
NC(=O)c1c(NC(=O)c2ccncc2)sc2c1CCCCCC2	0	2	i	-3	-7	-3	/	/
CC(=O)c1ccc(OC2(C)CCN(Cc3cc4ccccc4[nH]3)C2)cc1 (configuration not stated)	-2	-2	i	9	13*	0	5	2
COc1cc(N2CCC(O)CC2)ccc1Nc1cc(Nc2ccccc2S(=O)(=O)C(C)C)c2cc[nH]c2n1	/	-6	/	-5	-6	0	/	/
O=S(=O)(Cc1ccccc1)Nc1ccc(F)cc1	2	-3	i	0	0	0	/	/
CS(=O)(=O)Nc1cccc(NC(=O)C2Cc3c(-c4ccccc4)ccnc3O2)c1 (configuration not stated)	-4	6	i	-1	-7	1	/	/
CCCc1nc2ccc(Cl)cn2c1Cc1ccccc1	4	-1	i	23*	18*	0	10	5
CCOC(=O)[C@H]1[C@H]2COc3ccccc3[C@@H]2N2C(=O)c3ccccc3NC(=O)[C@@]12C	2	0	i	20	18*	0	7	3
COc1ccc(N2CCN(C(=O)CNC(=O)Cn3cnc4sc(C)c(C)c4c3=O)CC2)cc1	0	1	i	0	86*	-1	2	4
OCC1(CCOc2ccccc2)CCN(CCCn2cccn2)CC1	-1	-4	i	19	13*	0	8	3
c1ccc(Cc2c(C3CCCCC3)nc3c4ccccc4ccn23)cc1	/	-1	i	20	6	-1	/	/
CCOC(=O)COc1c(/C=N\OC)cc(Cl)cc1OC	1	1	i	5	2	0	/	/
O=c1oc(-c2ccccc2)nc2sc3c(c12)CCC3	2	11	/	46*	18*	1	26*	15*
COc1ccc(NS(=O)(=O)c2cn(C)cn2)cc1	-4	-3	i	3	0	0	/	/
O=C(Oc1ccc2c(c1)OCO2)c1cc2c(s1)CCC2	2	12	i	35*	25*	0	36*	28*
CCN(CC(=O)Nc1ccc2c(c1)OCCO2)CC(=O)Nc1ccc(C)c(S(=O)(=O)N(C)C)c1	2	1	i	9	20*	1	5	2
SMILES	Rin1-Abl PPI inh	LEDGF integ inh	Neddylation inh	UHRF1 MBD2 ctr	MBD2 DNA inh	KLK7 zymogen act	UHRF1 ctr MBD2	MBD2 confirm
O=C(CN1CCOCC1)NCCC12CC3CC(CC(C3)C1)C2	-1	-2	i	4	14*	0	2	4
O=C(O)c1ccc2c(c1)C(=O)/C(=C\c1ccco1)C2=O	8	79*	i	88*	28*	1	38*	0
COC(=O)[C@]12C[C@H](CC(=O)NCC3CCCCC3)C(=O)N(Cc3ccccc3)C1=C[C@H](C(C)(C)C)O[C@@H]2C	/	0	/	24*	20*	1	3	2
COc1ccc2sc(-c3ccccc3OC)c(C#CCCO)c2c1	-1	3	i	17	15*	0	9	7
CCCc1cc(=O)[nH]c2nnc(SCC(=O)Nc3cccc(NC(C)=O)c3)n12	7	-1	i	1	16*	0	5	6
CCCCN1CCS(=O)(=O)N(Cc2cn(Cc3cccc(Cl)c3)nn2)C(C(=O)OC)C1 (configuration not stated)	/	1	/	0	-3	0	/	/
COC(=O)c1nnn(-c2nonc2N)c1CN1CCCC1	6	-4	i	2	31*	0	3	3
CN(C)c1ccc(Cc2ccc(N(C)C)cc2)cc1	3	-1	i	0	-3	0	/	/
CCN(CC)c1ncnc2c1cnn2Cc1ccc(Cl)cc1	0	-1	i	-4	3	1	/	/
COc1ccc(C2C(Oc3ccccc3)C(=O)N2c2ccc(C)c(C)c2)cc1OC (configuration not stated)	-4	6	i	-4	-9	1	/	/
COc1cc(=O)[nH]c(SCC(=O)Nc2nc3c(s2)CCCC3)n1	-2	-9	i	2	-1	0	/	/
C[C@@H]1COc2cccc(NCCO)c2S(=O)(=O)N1	/	1	/	8	3	1	/	/
CCCc1cc(=O)oc2c3c(cc(OCC(=O)NCc4ccncc4)c12)OC(C)(C)CC3	-5	-3	/	-2	-2	-7	/	/
CCC1CCCCN1C(=O)COC(=O)c1cccs1 (configuration not stated)	5	-1	i	14	17*	0	1	7
CCN(CC)CCC(=O)Nc1cccc2c1C(=O)c1ccccc1C2=O	-11	4	i	-29	27*	2	4	38*
